In ChEMBL document CHEMBL3988442, “University of Dundee, Small-Polar-MMV Screening Library” (2021):
The campaign covered roughly 48,000 compounds. About 13,000 (27%) showed an effect of 50% or more. Some of the results follow.

test system: Wolbachia pipientis; assay: Anti-Wolbachia Cell-Based Screen; type: functional; set-up: scale not given: in the data most compounds retested in dose-response had high values; conditions: 5 µM

Structure (SMILES)	Percent Effect [%]
Cc1cnn(C(C)C2CC2)c1NC(=O)c1ncccc1O (stereo unspecified)	16.76
O=C(NCc1cc[nH]n1)NCC(O)c1ccc(F)cc1F (stereo unspecified)	2.33
O=C(Cc1ccsc1)N1CCCC(c2n[nH]c3nccnc23)C1 (stereo unspecified)	-11.37
CC(C)(C)NC(=O)[C@@H]1Cc2ccccc2CN1Cc1cccs1	16.75
COCc1nc(C2CC2)nn1-c1cccc(F)c1	-12.44
CN(C(=O)c1ccc(C2CCCO2)s1)C1CCS(=O)(=O)CC1 (stereo unspecified)	4.966
CNC(=O)c1cn2cc(-c3ccccc3Cl)n(CC=C(C)C)c(=O)c2n1	16.22
COc1ccccc1NC(=O)CC(C)NCCc1sc(C)nc1C (stereo unspecified)	-7.62
COc1cccc([C@@H]2CN(C3CSCCSC3)C[C@H]2C(=O)O)c1	-1.681
CC(=O)Nc1nc(C(=O)N2CCCC2Cn2cc(C)cn2)cs1 (stereo unspecified)	-2.697
Cc1nc(C)n(Cc2cccc(NC(=O)N(C)CCC(C)O)c2)n1 (stereo unspecified)	-6.821
O=C(c1ccncc1)N1CCC(Oc2cccc(C(F)(F)F)c2)CC1	-12.2
NC(=O)CN1CCC(NC(=O)c2ccn(-c3cccc(F)c3)n2)CC1	-0.7272
COc1cccc(-c2nc(CNCCCn3cccn3)cs2)c1	28.1
CCOCCn1c(=O)[nH]c2cc(C(=O)N(C)Cc3nc(C)c[nH]3)ccc21	-5.58
CNC(=O)c1sc(C2CCCC2)nc1C	1.771
CN1CC[C@]2(CN(Cc3nccs3)C[C@H]2c2ccccc2)C1=O.O=C(O)C(F)(F)F	-12.3
CN(C)CCNC(=O)c1nc2c(o1)CN(C(=O)c1cccnc1)C2.O=C(O)C(F)(F)F.O=C(O)C(F)(F)F	-13.48
COCc1noc(-c2nn(-c3ccc(F)cc3)c3c2CCC3)n1	-5.396
Cc1nc(C2CCN(C(=O)c3ccnn3C)CC2)c2sccn12	90.51
CCOC(=O)c1cc2c(=O)[nH]c(=O)n(CCc3ccccc3)c2nc1C	-3.034
Cc1cnn(CC2CN(Cc3nc4cccnc4[nH]3)CCO2)c1 (stereo unspecified)	117.2
COc1ccc([C@@H](C)n2ccnc2-c2cc3n(n2)CCCNC3)cc1	-13.97
O=C(c1ccnnc1)N1CCc2ncnc(C3CCOC3)c2CC1 (stereo unspecified)	-19.12
CCC(=O)NC(Cc1cc(N(C)C)nc(C2CC2)n1)c1ccccc1 (stereo unspecified)	105
Cc1cnn(CC(=O)NC2CCCc3cc(OC(F)F)ccc32)c1 (stereo unspecified)	-5.352

Structure (SMILES)	Percent Effect [%]
CCOCc1nc(CSc2ccncc2)n(C2CCN(C)CC2)n1	13.12
CC(C)Nc1ncc(-c2csc(NC(=O)C[C@H]3COCCN3)n2)cn1	64.22
CS(=O)(=O)N1CCCCC12CCN(C(=O)c1ccccc1)C2 (stereo unspecified)	-1.645
COc1cc(C)ccc1S(=O)(=O)N1CC[C@](C)(O)[C@H](C)C1	-18.99
Cc1cc(C(=O)N2CCCC2)ccc1NCc1nc(CC(C)C)no1	81.12
CCN(CC)C1(Cc2cc(COC)on2)COC1	-6.864
Clc1cccc(N2CCC(NCc3cc[nH]n3)C2)c1 (stereo unspecified)	-6.457
CC(NCCN1CCC(N(C)C)CC1)c1ccc(Cl)s1 (stereo unspecified)	1.149
Cc1cccc(C(=O)N2C[C@@H]3[C@H](CC(=O)NC(C)C)[C@@H]3C2)n1.O=C(O)C(F)(F)F	-21.16
COCCCN1CCC(CNc2nccc(-c3cnn(C)c3)n2)C1 (stereo unspecified)	0.7819
CN(Cc1csc(-c2cccs2)n1)Cc1ncccc1C(=O)O	6.204
CCCc1nnc(N[C@H](C)c2ccc(OC)cc2)o1	-12.73
CCOCCCC(=O)Nc1[nH]nc(-c2ccncc2)c1C	17.32
Cc1cccc2cc(C(=O)N3CCN(S(=O)(=O)N(C)C)CC3)n(C)c12	-7.336
CC(C)CN(Cc1nc2c(cnn2C)c(=O)[nH]1)C(C)C	-8.165
CN(Cc1ccco1)C(=O)c1ccc(=O)n(C)c1	12.27
OC(COc1ccccc1)CN1CCC(c2ccn[nH]2)CC1 (stereo unspecified)	2.003
CCS(=O)(=O)N1CCc2ccc(NC(=O)NC(C)(C)C)cc21	107.2
COc1ncccc1CN1CCN(c2noc(C(C)C)n2)CC1	-8.091
Cc1ccc(CNCCOc2ccc(S(C)(=O)=O)cc2)cc1	14.5
Cc1ccc2c(c1)OCCCC2NC1CCN(C)CC1 (stereo unspecified)	11.04
CNS(=O)(=O)c1cc(C(=O)N2CCCCCC2CC(C)C)co1 (stereo unspecified)	3.036
O=C(CC1CC1)N1CC[C@H]2OCC[C@@]2(COc2ncccc2F)C1.O=C(O)C(F)(F)F	5.049
Cn1nc(C2CN(S(C)(=O)=O)C2)c2nccnc21	134.2
C[C@H]1C(=O)NC[C@H]2CN(CCc3ccccc3)C[C@H]21.O=C(O)C(F)(F)F	113.2
Cc1nc(CC(=O)N2CCCC2c2nc(-c3ccccc3)no2)cs1 (stereo unspecified)	-0.9344

Structure (SMILES)	Percent Effect [%]
Cc1cc(C)n(-c2cncc(N3CCN(C(=O)CN(C)C)CC3)n2)n1	-21.39
CCn1cc(Br)c(C(=O)NCc2cccnc2)n1	4.447
CC(Cn1ccnc1)NC(=O)C1(c2ccc3c(c2)OCCO3)CCCC1 (stereo unspecified)	6.008
Cc1nc(C(C)C)sc1C(=O)N1CCC(C(N)=O)CC1	81.6
COc1ccc(CN2C[C@@H]3COC[C@]3(CN(C)C)C2)cc1.O=C(O)C(F)(F)F.O=C(O)C(F)(F)F	3.897
NC(=O)C1(c2cnccn2)CCCN1Cc1ccccn1 (stereo unspecified)	123
CCN1CCN(C(=O)CCC2CCN(C(=O)CCSC)CC2)CC1	1.019
Cn1c(C2CC2)nc2cc(NC(=O)C3CCOC3)ccc21 (stereo unspecified)	-8.416
CCNC(=O)N1CCCC(C(=O)c2cccc(OC(C)C)c2)C1 (stereo unspecified)	17.22
CC1CN(C(=O)CN(Cc2ccco2)C2CC2)CCO1 (stereo unspecified)	-3.205
CC(=O)N1CC(C)CN(C(=O)c2cccnc2C)c2ccccc21 (stereo unspecified)	91.16
CN1CC2(CCN(C(=O)c3ccc4nonc4c3)CC2)CC1=O	-11.27
Cc1nccn1CCC(=O)N1CCC2(CCC(=O)N(CC3CC3)C2)CC1	117.2
CC(C)c1ccn(C2(C(=O)O)CCN(c3ccncc3F)CC2)n1	-3.994
Cc1cc(C(=O)N2CCC(Nc3cccnc3)CC2)c(C)s1	98.75
O=C(NCCCN1CCCC1=O)c1ccc(-n2ccc3ccccc32)s1	114.9
CS(=O)(=O)N1CCc2ccc(=O)n(CC3CC3)c2CC1	-5
Cc1ncsc1C(=O)N1CCCN(Cc2cscn2)CC1	-2.478
CCn1c(C2CCN(C(=O)c3cc(CC(C)C)no3)CC2)nn(C)c1=O	80.93
Cn1ccnc1CN1CCCN(C(=O)c2ccc3c(c2)OCO3)CC1	100.5
Cc1nn(C)c(Cl)c1C1CCCN1Cc1ccccn1 (stereo unspecified)	85.99
COc1ccc(OCc2nc(C(=O)N3CC(O)C3)co2)cc1	-10.13
CN(C(=O)CC1=CCCCC1)C1CCCN(CCc2ccccc2)C1 (stereo unspecified)	7.677
Cc1nnc(N2CCCC(CS(N)(=O)=O)C2)c(C#N)c1C (stereo unspecified)	-0.6364
Brc1ccc(NCCCOC2CCOCC2)nc1	3.889
CC(C)CNC(=O)c1nc2c(s1)CCN(C(=O)c1ccc(Cl)cc1)CC2	-4.208

Structure (SMILES)	Percent Effect [%]
CN(C)CCOCC1CN(C(=O)c2cscn2)Cc2ccnn2C1 (stereo unspecified)	-0.6425
CCOCCN1CCN(CC(=O)N2CCC2)CC1CC (stereo unspecified)	109.6
Cc1ccc(OCC(=O)NC2(C#N)CCSCC2)cc1C	-7.391
CCn1cnnc1CNC(=O)NCC(c1cccs1)N1CCCC1 (stereo unspecified)	-4.375
COCC(=O)NCCSCCOc1cccc(Br)c1	5.807
Cn1nc(CNC(=O)C2CCCCC2)cc1C1CC1	119.6
Cc1ccc(NC2CCN(C(=O)c3ccc(F)c(C)c3)CC2)nn1	89.48
Cc1ccc2cnn(CCC(=O)NCc3c(C)nn(C)c3C)c2c1	-12.76
Cc1cc(NC(=O)CCCn2ccnc2C)nc(C(C)C)n1	-7.681
CN(C)c1nc(N)nc(CN2CCC(c3nc4ccccc4o3)CC2)n1	-47.21
CC(=O)N1CCC(n2ccc(-c3cnc(NCC(C)C)nc3)n2)CC1	75.49
CS(=O)(=O)NCc1cc(=O)n2c(n1)CN(Cc1ccco1)CCC2.O=C(O)C(F)(F)F	-0.8444
Cn1ccnc1C1CCN(CCN2CCOCC2)CC1	-3.118
CCC(NC(=O)c1coc(COc2cccc(F)c2F)n1)C(=O)NC (stereo unspecified)	-19.24
CNc1nc(CNC(=O)Nc2ccccc2SC)cs1	0.4301
COCCNS(=O)(=O)c1cccc2c1CN(C(=O)c1ccoc1)CC2	-4.296
COc1cccc(CCC2CCCCN2)c1 (stereo unspecified)	69.8
Cn1nnnc1SCCNC(=O)c1cccc2ccnn12	0.6807
O=C(Nc1cnccn1)[C@H]1C[C@H]2OCC[C@H]2N(c2ncc(F)cn2)C1	2.565
CCN(CC(=O)NC)C(=O)c1sc(Cc2ccccc2)nc1C	-6.036
CCN(c1ccc(C(=O)N2CCCCCC2)cc1)S(=O)(=O)CC	148.2
CC(C)(C)c1nnc2n1C(C(=O)N1CCN(c3ncccn3)CC1)CC2 (stereo unspecified)	115.5
N#Cc1cnc(N2CCC3(CC2)OCCO3)nc1N	125
